Assay [1] is described as follows: ATG_CRE_CIS: Attagene CIS-FACTORIAL HepG2 Assay for human cAMP Responsive Element (CRE) binding protein 3 (AID 2282926). Conditions: HepG2 CRE cis-reporter, Attagene multiplexed mRNA; actives raise or lower the signal. The procedure, abridged:
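Liver-derived HepG2, transfected with a CRE-containing reporter panel, exposed 24 h; transcript levels sized and quantified by capillary electrophoresis of labelled amplicons; signal changes either way referenced to vehicle.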

In assay [2] the target is CCAAT/enhancer-binding protein beta (Homo sapiens) (UniProt P17676). The assay can be described thus: ATG_C_EBP_CIS: Attagene CIS-FACTORIAL HepG2 Assay for human CCAAT/Enhancer Binding Protein (C/EBP) beta (AID 2282927). Conditions: HepG2 Attagene cis-factorial transcription factor reporter; actives raise or lower the signal. The essentials: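 Following a 24 h incubation with test chemical, transfected HepG2 cells yielded RNA whose reporter transcripts were quantified by RT-PCR and fluorescent capillary electrophoresis, with DMSO serving as baseline for bidirectional fitting.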
Sequence of CCAAT/enhancer-binding protein beta (Homo sapiens) (P17676 whole entry, looked up): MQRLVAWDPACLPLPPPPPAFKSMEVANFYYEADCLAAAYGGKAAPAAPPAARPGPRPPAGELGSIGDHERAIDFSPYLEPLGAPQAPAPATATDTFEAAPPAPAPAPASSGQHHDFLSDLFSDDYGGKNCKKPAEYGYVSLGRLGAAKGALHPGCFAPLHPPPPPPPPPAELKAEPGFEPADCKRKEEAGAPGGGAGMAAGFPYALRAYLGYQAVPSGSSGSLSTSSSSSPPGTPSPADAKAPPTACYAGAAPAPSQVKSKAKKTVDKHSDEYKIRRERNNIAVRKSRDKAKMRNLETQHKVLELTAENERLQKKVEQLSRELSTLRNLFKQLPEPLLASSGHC

Assay [3] can be described thus: ATG_CMV_CIS: Attagene CIS-FACTORIAL HepG2 Assay for human CMV (Internal Marker) (AID 2282928).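 Further: endpoint acts as a background internal control marker rather than a target.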 As to conditions: HepG2 CMV promoter reporter, transcription factor profiling; actives raise or lower the signal. The essentials:
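Bidirectional fits against DMSO are applied to reporter mRNA, read by RT-PCR with capillary electrophoresis, from HepG2 cells exposed 24 h. The endpoint serves as an internal CMV background marker within the cis-factorial reporter panel.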

A short description of assay [4]: ATG_AP_1_CIS: Attagene CIS-FACTORIAL HepG2 Assay for human Activator Protein 1 (AP-1) (AID 2282931). Conditions: HepG2 Attagene cis-factorial AP-1 reporter mRNA; actives raise or lower the signal. The essentials: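 We transfected HepG2 cells transiently with a set of cis-regulated reporter transcription units, dosed them for 24 h, and quantified reporter mRNA via RT-PCR and capillary electrophoresis, scoring gain or loss of signal relative to DMSO.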

The target in assay [5] is Retinoic acid receptor alpha (Homo sapiens) (UniProt P10276). The assay can be described thus: ATG_DR5_RAR_CIS: Attagene CIS-FACTORIAL HepG2 Assay for human Retinoic Acid Receptor Alpha (RARE), DR5 submotif (AID 2282934).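 On AC50: reporter responds to endogenous RAR alpha beta and gamma in HepG2 not RARA alone.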 Conditions: HepG2 Attagene cis-factorial RARE DR5 reporter, mRNA; actives raise or lower the signal. The essentials: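 Endpoint fitted in both directions relative to DMSO as negative control. It reflects DR5 cis-element reporter mRNA induction in transiently transfected HepG2 cells, measured 24 h after dosing through RT-PCR and fluorescent capillary electrophoresis.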
Sequence of Retinoic acid receptor alpha (Homo sapiens) (P10276 whole entry, looked up): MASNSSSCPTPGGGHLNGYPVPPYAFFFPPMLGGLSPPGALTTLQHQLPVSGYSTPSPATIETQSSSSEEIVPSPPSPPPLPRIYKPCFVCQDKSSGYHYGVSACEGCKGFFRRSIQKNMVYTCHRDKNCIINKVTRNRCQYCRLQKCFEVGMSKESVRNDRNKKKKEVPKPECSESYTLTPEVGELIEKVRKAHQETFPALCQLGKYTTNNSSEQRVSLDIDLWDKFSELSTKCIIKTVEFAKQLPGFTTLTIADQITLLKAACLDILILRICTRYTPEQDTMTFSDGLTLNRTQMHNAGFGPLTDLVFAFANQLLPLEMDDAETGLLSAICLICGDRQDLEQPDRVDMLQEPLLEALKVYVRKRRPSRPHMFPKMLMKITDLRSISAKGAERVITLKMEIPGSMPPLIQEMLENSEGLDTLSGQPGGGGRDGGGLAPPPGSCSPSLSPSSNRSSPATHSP

Assay [6] deals with Aryl hydrocarbon receptor (Homo sapiens) (UniProt P35869). The assay can be described thus: ATG_Ahr_CIS: Attagene CIS-FACTORIAL HepG2 Assay for human Aryl Hydrocarbon Receptor (Ahr) (AID 2282930). As to conditions: HepG2 AhR cis-factorial reporter transcription; actives raise or lower the signal. The procedure, abridged: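 Values derive from bidirectional fitting against DMSO negative control. Underlying signal: cis-element reporter mRNA in transiently transfected HepG2, harvested 24 h post-dose and measured by RT-PCR plus capillary electrophoresis.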
Sequence of Aryl hydrocarbon receptor (Homo sapiens) (P35869 whole entry, looked up): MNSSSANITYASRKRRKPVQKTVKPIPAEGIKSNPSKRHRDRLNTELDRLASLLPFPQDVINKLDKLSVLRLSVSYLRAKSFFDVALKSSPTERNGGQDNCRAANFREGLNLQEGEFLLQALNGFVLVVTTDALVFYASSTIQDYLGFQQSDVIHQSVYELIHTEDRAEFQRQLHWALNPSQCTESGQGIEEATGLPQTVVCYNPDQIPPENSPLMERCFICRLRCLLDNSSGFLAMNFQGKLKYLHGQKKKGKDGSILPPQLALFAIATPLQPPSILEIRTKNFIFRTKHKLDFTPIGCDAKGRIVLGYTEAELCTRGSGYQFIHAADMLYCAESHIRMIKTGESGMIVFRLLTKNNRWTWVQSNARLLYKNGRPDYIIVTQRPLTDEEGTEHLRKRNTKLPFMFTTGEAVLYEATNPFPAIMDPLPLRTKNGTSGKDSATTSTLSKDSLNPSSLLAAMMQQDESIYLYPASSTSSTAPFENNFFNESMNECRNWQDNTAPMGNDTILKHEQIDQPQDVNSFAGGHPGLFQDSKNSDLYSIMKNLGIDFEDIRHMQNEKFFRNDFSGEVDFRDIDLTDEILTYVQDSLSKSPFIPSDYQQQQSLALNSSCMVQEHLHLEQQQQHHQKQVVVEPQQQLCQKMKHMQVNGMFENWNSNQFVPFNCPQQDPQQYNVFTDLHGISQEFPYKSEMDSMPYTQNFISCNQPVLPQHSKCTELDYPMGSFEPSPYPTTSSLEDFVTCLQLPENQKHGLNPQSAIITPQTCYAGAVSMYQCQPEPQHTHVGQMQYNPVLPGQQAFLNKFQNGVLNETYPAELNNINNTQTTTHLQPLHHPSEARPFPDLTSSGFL

Assay [7] is described as follows: ATG_AP_2_CIS: Attagene CIS-FACTORIAL HepG2 Assay for human Activator Protein 2 (AP-2) (AID 2282932). As to conditions: HepG2 AP-2 cis-reporter, Attagene transcription factor profiling; actives raise or lower the signal. The essentials: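 Assay in transfected HepG2 with promoter-regulated reporters, 24 h incubation after dosing. Signal is reporter mRNA fluorescence (RT-PCR, capillary electrophoresis), analysed for both increases and decreases relative to DMSO controls.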

A short description of assay [8]: ATG_BRE_CIS: Attagene CIS-FACTORIAL HepG2 Assay for human Bone Morphogenetic Protein (BMP) Response Element (BRE) (AID 2282933). Conditions: HepG2 BMP response element reporter, Attagene transcription factor profiling; actives raise or lower the signal. The essentials: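 A HepG2 multiplex reporter system measured inducible reporter mRNA 24 h post-dosing. Detection: RT-PCR, 6-FAM primer extension, HpaI digestion, capillary electrophoresis. Activity fitted bidirectionally relative to DMSO.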

Assay [9] addresses Transcription factor E2F1 (Homo sapiens) (UniProt Q01094). The assay can be described thus: ATG_E2F_CIS: Attagene CIS-FACTORIAL HepG2 Assay for human E2F Transcription Factor 1 (AID 2282935). Conditions: HepG2 Attagene cis-reporter, E2F reporter RNA transcripts; actives raise or lower the signal. The procedure, abridged: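 In this cis-factorial format, endogenous factor activity drives transfected reporters in HepG2; transcripts collected at 24 h are quantified by fluorescence after RT-PCR and capillary separation.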

A short description of assay [10]: ATG_DR4_LXR_CIS: Attagene CIS-FACTORIAL HepG2 Assay for human Liver X Receptor (LXR), DR4 submotif (AID 2282929). Conditions: HepG2 Attagene DR4 cis-reporter, mRNA transcription; actives raise or lower the signal. The essentials: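 Transiently transfected HepG2 liver cells; cis-regulated reporters; 24 h dosing. RT-PCR plus CE read-out of reporter mRNA. DMSO baseline, bidirectional curve fitting.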

Activity calls are given as the source filed them. How the source made its calls: active means hit-call score of the fitted dose curve at least 0.9, where 1 is the maximum; inactive means score below 0.9.

A word on the AC50: it is the concentration at which the activity in the assay is half-maximal.

Sequence of Transcription factor E2F1 (Homo sapiens) (Q01094 whole entry, looked up): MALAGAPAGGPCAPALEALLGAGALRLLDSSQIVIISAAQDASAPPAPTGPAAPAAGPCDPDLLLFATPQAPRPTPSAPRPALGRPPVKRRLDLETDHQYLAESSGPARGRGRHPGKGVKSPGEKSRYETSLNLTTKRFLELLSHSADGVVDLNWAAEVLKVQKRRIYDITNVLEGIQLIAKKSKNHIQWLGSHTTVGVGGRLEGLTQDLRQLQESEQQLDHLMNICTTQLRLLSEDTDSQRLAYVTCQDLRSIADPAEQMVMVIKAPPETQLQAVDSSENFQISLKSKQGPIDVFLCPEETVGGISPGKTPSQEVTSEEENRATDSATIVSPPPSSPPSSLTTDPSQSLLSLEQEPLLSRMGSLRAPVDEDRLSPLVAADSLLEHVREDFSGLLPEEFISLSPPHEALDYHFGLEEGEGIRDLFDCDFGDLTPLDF

Consider `Cc1c(C)c([N+](=O)[O-])c(C(C)(C)C)c([N+](=O)[O-])c1C`, for which the call in assay [1], in assay [2], in assay [3] and in [4] was inactive. The AC50 in assay [5] is 5.92 µM (active).
For the compound `CC(C)=CCC/C(C)=C\C#N`, the call in assay [1], in assay [3], in assay [6], in assay [7], in [8] and in assay [5] was inactive. The result in [9] was inactive.
With `Cc1ccc(OC(=O)CC(C)C)cc1`, the compound was called inactive in [1], in [3], in assay [10], in [6], in assay [4] and in assay [7]. Moreover, the call in [8] and in assay [5] was inactive.
On to `O=S(=O)(O)CC(O)CCl` (centres undefined), for which the call in assay [1], in assay [3], in assay [10], in [4], in [8] and in [5] was inactive. Also, in assay [9], the compound was classed as inactive.
For the compound `CCC(CC)C(=O)O`, the result in assay [1], in assay [3], in assay [10], in assay [6], in assay [4] and in [7] was inactive. In addition, the compound was called inactive in [8], in assay [5] and in assay [9].
With `CC[C@H]1OC(=O)[C@H](C)[C@@H](O[C@H]2C[C@@](C)(OC)[C@@H](O)[C@H](C)O2)[C@H](C)[C@@H](O[C@@H]2O[C@H](C)C[C@H](N(C)C)[C@H]2O)[C@](C)(O)C[C@@H](C)C(=NOCOCCOC)[C@H](C)[C@@H](O)[C@]1(C)O`, the call in assay [1], in assay [3], in assay [10], in assay [6], in assay [4] and in assay [7] was inactive. Moreover, the call in assay [8], in [5] and in assay [9] was inactive.
Regarding `O=C1CCCC1`, the compound was classed as inactive in [1], in assay [3], in assay [10], in [6], in assay [4] and in assay [7]. The compound was called inactive in assay [8], in assay [5] and in assay [9].
As for `O=[N+]([O-])C1(Br)COCOC1`, the concentration at half-maximal activity (AC50) in assay [1] was 53.6 µM (active); in assay [8], 33.4 µM (active). Further, the outcome in assay [3], in [10], in [6], in assay [4], in [7] and in assay [5] was inactive.
Consider `O=C(C(Cl)Cl)N1CCOC12CCCCC2`, for which the compound was called inactive in assay [1], in assay [3], in assay [6], in assay [7], in assay [8] and in assay [5]. Moreover, the result in assay [9] was inactive. In addition, the AC50 in assay [10] is 12 µM (active); in [4] it was 69.1 µM (active).
Consider `CCCNC(=O)NS(=O)(=O)c1ccc(Cl)cc1`, for which the compound was classed as inactive in [1], in assay [3], in [10], in assay [6], in assay [4] and in [7]. The outcome in assay [8], in assay [5] and in [9] was inactive.
As to `NNC(=O)c1cccc(C(=O)NN)c1`, the outcome in assay [1], in assay [3], in assay [10], in assay [4], in [7] and in assay [5] was inactive. In addition, the outcome in [9] was inactive.
As for `O=c1cc[nH]c(=S)[nH]1`, the call in assay [1], in assay [3], in assay [10], in [6], in assay [4] and in [7] was inactive. Further, the call in [8], in assay [5] and in [9] was inactive.
Consider `O=C1CCC(=O)N1Cl`, for which the compound was called inactive in assay [1], in [3], in assay [6], in [4], in assay [7] and in [8]. The call in assay [5] and in [9] was inactive.
Turning to `O=C(c1ccccc1)c1ccc(O)c(O)c1O`, the compound was called inactive in assay [1], in [3], in assay [4], in assay [7], in [8] and in assay [5]. Moreover, the result in [9] was inactive. Also, the AC50 in assay [6] is 84.4 µM (active).
Turning to `CCOC(=O)CC`, the call in assay [1], in assay [3], in [10], in assay [4], in assay [7] and in assay [8] was inactive. Further, the outcome in [5] and in assay [9] was inactive.
As to `COCCCOCCCOC`, the call in [1], in [2], in [3], in assay [4], in assay [7] and in [8] was inactive. In addition, the outcome in assay [5] and in assay [9] was inactive.
Turning to `NC(=O)OCC(COC(N)=O)c1ccccc1`, the outcome in assay [1], in assay [3], in assay [6], in assay [4], in assay [7] and in assay [8] was inactive. Moreover, the compound was called inactive in assay [5] and in assay [9].
As for `C[Si](C)O[Si](C)(C)O[Si](C)(C)O[Si](C)C`, the outcome in assay [1], in assay [3], in assay [6], in [4], in assay [7] and in [8] was inactive. Further, the result in assay [5] and in assay [9] was inactive.
Regarding `O=[N+]([O-])c1ccc(CO)cc1`, the result in assay [1], in [2], in [3], in assay [7], in [5] and in assay [9] was inactive.
`[Cl][Nd]([Cl])[Cl]`: the call in assay [1], in assay [3], in [10], in [6], in assay [4] and in assay [7] was inactive. The compound was classed as inactive in [8], in [5] and in assay [9].

Values taken from PubChem BioAssay (EPA / NIEHS).
